AmpC inh no detg – AmpC beta-lactamase inhibition without detergent; Potency, µM (doses to about 57.1 µM), most hits filed as inhibitors; AmpC nitrocefin hydrolysis, absorbance 480 nm, 0.0001% Triton; AID 485341; P00811; actives 0.52% (n = 330,000); also: nearly all actives have a fitted effect of over 20% in size
Target sequence (P00811 whole entry, looked up): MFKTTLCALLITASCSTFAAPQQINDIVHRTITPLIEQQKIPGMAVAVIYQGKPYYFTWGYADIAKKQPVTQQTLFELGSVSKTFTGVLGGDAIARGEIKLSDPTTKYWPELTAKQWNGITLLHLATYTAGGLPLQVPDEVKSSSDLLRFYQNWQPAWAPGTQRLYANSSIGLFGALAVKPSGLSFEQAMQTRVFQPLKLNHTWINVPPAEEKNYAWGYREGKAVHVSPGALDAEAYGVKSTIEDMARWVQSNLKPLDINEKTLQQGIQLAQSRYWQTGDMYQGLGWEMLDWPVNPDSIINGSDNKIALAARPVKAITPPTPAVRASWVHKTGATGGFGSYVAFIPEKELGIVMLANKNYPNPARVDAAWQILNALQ
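20 mM phosphate pH 7.0 + 0.01% (detergent screen) or 0.0001% Triton X-100; 5.3 nM AmpC reagent; cpd preinc 15 min RT; nitrocefin (800 uM stock) to start; A480 q20 s × 4 min; Activity was normalised to no-enzyme and no-compound control wells.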
AmpC detergent – inhibitors of E. coli AmpC beta-lactamase with detergent. actives 0.041% (n = 370,000). AmpC hydrolysis of nitrocefin, absorbance 480 nm, 0.01% Triton. Potency, µM (series often up to 114 µM), actives largely listed as inhibitors; also: nearly all actives have a fitted effect of over 25% in size
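20 mM phosphate pH 7.0 + 0.01% (detergent screen) or 0.0001% Triton X-100; 5.3 nM AmpC reagent; cpd preinc 15 min RT; nitrocefin (800 uM stock) to start; A480 q20 s × 4 min; Activity was normalised to no-enzyme and no-compound control wells.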
AMA1-RON2 inh – disrupts binding of P. falciparum AMA1 to RON2 | AlphaScreen AMA1-biotinylated RON2 peptide binding | Potency, µM (highest dose often 58.2 µM), most hits filed as inhibitors | actives 0.2% (n = 360,000) | AID 720542; also: nearly all actives have a fitted effect of over 45% in size
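AMA1 (3D7) with his tag at 25 nM final met compounds first, then biotinylated RON2 peptide at 25 nM; detection used donor plus acceptor beads, 10 µg/mL apiece, read by AlphaScreen after 30 min at room temperature.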
Giardia FBPA inh-1 – Giardia lamblia aldolase inhibition; A8B2U2; purified Giardia FBPA; Potency, µM (series often up to 59.6 µM), hits mostly inhibitors; actives 0.71% (n = 290,000); AID 2451; also: nearly all actives have a fitted effect of over 55% in size
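Giardia FBPA (40 nM reagent) was preincubated 10 min at RT with compound (up to 57.5 uM final), then substrate plus GAPDH/TPI/NAD/arsenate coupling system with diaphorase/resazurin was added; resorufin fluorescence (525/598 nm) was read after 20 min.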
Giardia growth – Giardia lamblia growth inhibition; shares compounds with Giardia FBPA inh-1; Giardia lamblia trophozoite growth inhibition; Potency, µM (titrated, usually from 57.5 µM), most hits filed as inhibitors; actives 5% (n = 1,500);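 also: trophozoites exposed to compound for 48 h at 37 °C; nearly all actives have a fitted effect of over 70% in size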
Mammal cell tox – mammalian cytotoxicity of Giardia aldolase inhibitor hits; shares compounds with Giardia FBPA inh-1; mammalian cell viability counter-screen, qHTS; Potency, µM (highest dose often 57.5 µM), most hits filed as inhibitors; actives 4% (n = 1,500); AID 2786;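 also: Chinese hamster ovary cells used as mammalian cytotoxicity surrogate; viability measured as cellular ATP by luminescence; compound exposure lasted 48 h before reading; nearly all actives have a fitted effect of over 60% in size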
Giardia FBPA inh-2 – confirmation of Giardia fructose-bisphosphate aldolase inhibitors | actives 5% (n = 1,500) | Potency, µM (series often up to 57.5 µM), most hits filed as inhibitors | purified Giardia aldolase enzyme activity, qHTS | shares compounds with Giardia FBPA inh-1 | AID 2787; also: nearly all actives have a fitted effect of over 45% in size
Rabbit FBPA inh – selectivity test for Giardia aldolase inhibitors: rabbit aldolase | AID 2794 | Rabbit muscle FBPA enzyme inhibition, selectivity counter-screen | shares compounds with Giardia FBPA inh-1 | actives 4% (n = 1,500) | Potency, µM (top dose mostly 57.5 µM), usual class: inhibitors; also: nearly all actives have a fitted effect of over 60% in size
Target sequence (P00883 whole entry, looked up): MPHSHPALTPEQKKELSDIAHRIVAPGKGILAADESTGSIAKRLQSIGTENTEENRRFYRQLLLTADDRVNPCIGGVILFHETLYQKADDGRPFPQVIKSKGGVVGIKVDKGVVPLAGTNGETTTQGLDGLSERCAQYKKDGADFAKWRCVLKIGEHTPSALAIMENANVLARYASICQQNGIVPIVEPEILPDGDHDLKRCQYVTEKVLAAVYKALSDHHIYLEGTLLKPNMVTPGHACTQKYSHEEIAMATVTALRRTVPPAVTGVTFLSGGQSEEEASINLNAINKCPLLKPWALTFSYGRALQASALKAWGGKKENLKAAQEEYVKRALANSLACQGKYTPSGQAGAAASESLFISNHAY
GAPDH counter – GAPDH inhibition flagged for Giardia aldolase hits; actives 6% (n = 1,500); shares compounds with Giardia FBPA inh-1; GAPDH coupling enzyme counterscreen, biochemical, qHTS; Potency, µM (titrated, usually from 57.5 µM), hits mostly inhibitors; also: nearly all actives have a fitted effect of over 55% in size
A number is an active result; - = inactive; ? = inconclusive; . = not tested or not shown; [ ] = dose if it differs, or a comment. Rows were chosen to be rich in hits. Some 1.1% of all compounds tested hit in one or more screens of this group. Calls follow the shape of the dose curve; as a rule, active = well fitted curve in the direction sought with a large enough effect; inconclusive = small, poorly fitted or top-dose-only effect, or another doubt; inactive = no such curve, though single readings can be large; an effect the other way counts as inactive or inconclusive.

SMILES	AmpC inh no detg	AmpC detergent	AMA1-RON2 inh	Giardia FBPA inh-1	Giardia growth	Mammal cell tox	Giardia FBPA inh-2	Rabbit FBPA inh	GAPDH counter
CCOC(=O)C(Nc1ccc2ccccc2c1)C(=O)OCC	-	-	?	3.5µM	-	-	?	?	40µM
S=C(NCCc1ccccc1)Nc1c(Cl)cccc1Cl	-	-	-	10µM	-	-	?	?	?
Cn1c(O)c(C(c2ccccn2)c2c(O)n(C)c(=S)[nH]c2=O)c(=O)[nH]c1=S	-	-	-	18µM	-	-	-	-	-
CC1(C)C2CCC(C2)C1(C)NC(=O)CN1CCN(Cc2ccccc2)CC1 (centres undefined)	-	-	-	16µM	-[10.4 µM]	-	-	-	-
CNc1ncnc2c1ncn2[C@H]1CN(CCOC)C[C@@H](CO)O1	.	.	-	.	.	.	.	.	.
Cc1ccc(S(=O)(=O)/N=C2/C=C(Sc3ncn[nH]3)C(=O)c3ccccc32)cc1	-	-	-	0.45µM	7.1µM	20µM	2.5µM	10µM	3.2µM
Cc1cccnc1CNC(=O)C1(C)CCCN1CC(C)C (centres undefined)	.	.	-	.	.	.	.	.	.
CNC(=O)C1(C(F)(F)F)C/C(=C\Cc2ccccc2)CCCO1 (centres undefined)	.	.	.	-	.	.	.	.	.
CSS(=O)(=O)c1cccc2cccnc12	-	-	-	18µM	-	-	-	?	?
CCCC(=O)Nc1nc2c(s1)COc1ccccc1-2	-	-	-	-	.	.	.	.	.
CCOC(=O)c1[nH]cnc1C(=O)NC(C)C	-	-	-	-	.	.	.	.	.
C=CCc1ccc(OCCOc2cccc3ccc(C)nc23)c(OC)c1	-	-	-	11µM	?	-	-	-	-
CN1C(=O)NC(=O)/C(=C/c2ccc([N+](=O)[O-])o2)C1=O	-	-	?	18µM	?	-	?	?	?
S=c1nc[nH]c2c1ncn2C1CCCC1	-	-	-	4µM	-	-	-	-	-
Cc1ccc(NC(=O)CN2CCN(Cc3ccccc3)CC2)cc1	-	-	-	-	.	.	.	.	.
NC(=O)NC(=O)CC1S/C(=N/N=C2\CSC(=O)N2)NC1=O (centres undefined)	-	-	-	13µM	-	-	-	-	-
COC(=O)C1CC2=C(CCC2=O)N(c2ccccc2)C1=O (centres undefined)	.	.	-	.	.	.	.	.	.
O=C(O)CNC(=O)CC1S/C(=N/N=C2/NC(=O)CS2)NC1=O (centres undefined)	-	-	-	18µM	?	-	-	-	-
CC(C)c1ccc(S(=O)(=O)/N=C2/C=C(Sc3ncn[nH]3)C(=O)c3ccccc32)cc1	-	-	-[11.6 µM]	0.45µM	7.1µM	25µM	3.5µM	16µM	3.5µM
CN1C(=O)NC(=O)/C(=C\c2ccc([N+](=O)[O-])o2)C1=O	-	-	?	18µM	?	-	?	?	?
CN(C)c1ccc(/C=C2\C(=O)Nc3ccccc32)cc1	.	.	.	-	.	.	.	.	.
CC(=O)N1CCC2(CC1)CCN(c1ccc(-c3ccccc3)cc1)CC2	.	.	.	-	.	.	.	.	.
CC1(C)Cc2sc3c(=O)[nH]c(=S)[nH]c3c2CO1	-	-	-	10µM	-	-	-	-	-
COc1ccc2c(c1)-c1c(sn(-c3ccc(OC)c(OC)c3)c1=S)C(C)(C)N2	-	?	?	-	.	.	.	.	.
O=C1NC(=O)N(c2ccccc2)C(=O)/C1=C\c1ccc([N+](=O)[O-])o1	-	-	.	20µM	-	-	-	-	-
SMILES	AmpC inh no detg	AmpC detergent	AMA1-RON2 inh	Giardia FBPA inh-1	Giardia growth	Mammal cell tox	Giardia FBPA inh-2	Rabbit FBPA inh	GAPDH counter
O=C(CN1CCN(S(=O)(=O)c2ccc(F)cc2)CC1)c1ccc(O)c(O)c1	-	-	-	20µM	-	-	-	-	-
CCOC(=O)c1[nH]cnc1C(=O)O	-	-	-	18µM	-	-	-	-	-
N/C(=N\NC(=O)Nc1ccccc1)c1ccccn1	-	-	-	20µM	-[10.4 µM]	-	-	-	-
O=C(Nc1ccccc1)NC1(C(=O)NCCCN2CCOCC2)CCCCC1	-	-	-	-	.	.	.	.	.
COc1ccc(S(=O)(=O)N(C)C[C@@H]2OCc3cn(nn3)CCCC(=O)N([C@H](C)CO)C[C@H]2C)cc1	.	.	-	.	.	.	.	.	.
Oc1ccccc1N=Cc1c(O)ccc2ccccc12	-	-	-	?	-	-	0.33µM	?	-
CC(=O)c1ccc(NC(=S)NC(=O)c2c(Cl)c(C)nn2C)cc1	-	?	-	6.3µM	?	-	-	-	-
O=c1oc2ccccc2nc1/C=C(\O)c1ccccc1	-	-	-	?	.	.	.	.	.
O=C(/C=C/c1cccc(Cl)c1)OCC(=O)c1ccc[nH]1	.	.	-	.	.	.	.	.	.
O=C(NNc1ccc(Cl)cc1)c1c(F)cccc1Cl	-	-	-	-	.	.	.	.	.
Cc1[nH][nH]c(=O)c1C(c1ccc(-c2ccc(F)cc2)o1)c1c(C)[nH][nH]c1=O	-	-	-	?	.	.	.	.	.
O=C(NCCc1ccc(Cl)cc1)C(=O)NCC(c1ccco1)S(=O)(=O)c1ccc(Cl)cc1 (centres undefined)	.	-	.	.	.	.	.	.	.
Cn1c(SCC(=O)c2ccccc2)nnc1-c1cnccn1	-	-	-	20µM	-	-	-	-	-
CC1=NOC(=O)/C1=C\c1ccc(-c2ccc(Br)cc2)o1	-	?	?	-	.	.	.	.	.
OCC1CCCC(n2cnc3c(=S)nc[nH]c32)O1 (centres undefined)	-	-	-	4µM	-	-	-	-	?
Cn1c(/C(C#N)=C/c2cccc(O)c2)nc2ccccc21	-	-	-	-	.	.	.	.	.
CCOC(=O)N1CCC(NC(=O)Cn2ncc3ccccc32)CC1	-	-	-	-	.	.	.	.	.
Cc1[nH]c2ccccc2c1/C=N/O	-	?	-	-	.	.	.	.	.
COc1cc(C(=O)NCC(c2cccs2)N2CCOCC2)ccc1OCc1ccccc1 (centres undefined)	.	.	-	.	.	.	.	.	.
O=S(=O)(NCCc1csc2nc(-c3ccc(F)cc3)nn12)c1ccc2c(c1)OCCO2	.	-	.	.	.	.	.	.	.
CC1=NOC(=O)/C1=C\c1ccc(-c2ccc(Br)cc2C(=O)O)o1	-	-	-	5µM	-	-	-	-	-
NC(=NCc1ccc2c(c1)OCO2)NC(=O)c1ccccc1	-	-	-	1.4µM	-	-	-	-	-
CCN(CC)c1ccc(N=Cc2c(C)[nH]c3ccccc23)cc1	-	-	-[2.32 µM]	?	-	-	?	?	?
O=C(CSc1nc(=O)[nH]c2c1CCCC2)NCc1ccccc1	.	-	.	.	.	.	.	.	.
